The results in this text go back to ChEMBL document CHEMBL3988442, “University of Dundee, Small-Polar-MMV Screening Library” (2021).

Structures are written as SMILES.

The assay deals with AMP-activated protein kinase, AMPK (Homo sapiens) (UniProt P54646+O43741+P54619+Q9UGJ0+Q9Y478+Q13131+Q9UGI9). Briefly: AMP-dependent Kinase enzyme assay. An in vitro enzyme assay that detects ADP turnover that is directly proportional to AMPK activity. This uses naive AMPK that is activated during the assay with MK-8722. The format is functional. On the set-up: scale not given: direction of the effect not stated beside the values. Particulars: 30 µM.
Regarding `COc1c(C)cnc(CN2CCCC(c3noc(C4CC4)n3)C2)c1C` (stereo not given), the Percent Effect is -0.157%. In the case of `CCN(CC)CCCNC(=O)Nc1c(C)cccc1C(C)C`, the Percent Effect is 4.58%. The same measure for `CN(CC1(CO)CCCC1)c1nc2c(c(=O)[nH]1)Cc1ccccc1OC2`: 6.29%; for `NC(=O)CN1CCC(C(=O)NCC(O)c2cccc(F)c2)CC1` (stereo not given): -5.48%. Turning to `CC(=O)NCc1ccc(C(=O)N2CCCc3c(F)ccc(C)c32)cc1`, the Percent Effect was -0.0493%. As for `CCCNC(=O)CNC(=O)CC1CCCc2cc(OC)ccc21` (stereo not given), the Percent Effect was -4.21%. As for `CN1CCN(C(=O)CCn2ncc3ccccc32)CC(C(N)=O)C1` (stereo not given), the figure is 7.38%; as for `COC(=O)CNC(=O)c1ccn(-c2ccc(Cl)c(Cl)c2)n1`, 13.8%. The same measure for `COC(=O)c1ccc(N2CCN(C(=O)CCCc3cn[nH]c3)CC2)cc1`: 6%; for `Cc1nc(CN2CCN(CC(O)CN3CCOCC3)CC2)oc1C` (stereo not given): -2.09%. Take `Cc1[nH]nc(CCC(=O)N2C[C@H]3CC[C@@H]2CN(C(=O)N(C)C)C3)c1C`: the Percent Effect amounted to 0.209%. As for `O=C(C1CC1)N1CCCCCC1C1CCN(c2ncccn2)CC1` (stereo not given), the Percent Effect is -6.9%. As for `O=C(O)[C@H]1C[C@@H](C(=O)NCc2ccncc2)CN(Cc2ccccc2)C1`, the figure is -3%. For `CSCc1noc(-c2ccc(C)c(N3CCNC3=O)c2)n1`, the Percent Effect was determined as 13.8%. For the compound `O=C(Cn1cccn1)N1CCC(c2nnc(-c3ccsc3)o2)CC1`, the Percent Effect came out at 14%. The same measure for `NCC(CO)Cc1cccc(OC(F)(F)F)c1` (stereo not given): -3.22%. As for `CS(=O)(=O)N1CCN(C(=O)c2cncs2)CC(C(N)=O)C1` (stereo not given), the figure is 9.41%. For `O=C(Cc1ccon1)NC1CCCN(c2ccccc2F)C1=O` (stereo not given), the Percent Effect was 1.71%.

With `Cc1nccn1-c1cccc(N2CCC(OCC3CCCCO3)CC2)n1` (stereo not given), the Percent Effect was 6.51%. The same measure for `O=C(NCc1cccnc1-n1cncn1)c1cc(Cl)ccn1`: -11.1%; for `Cc1cnn(C2CN(CCOc3ccc(C#N)cc3)C2)c1`: 5.88%. The same measure for `COc1cccc(CCC(=O)Nc2c(C)nn(C)c2C)c1OC`: 15.8%; for `COc1ccc2c(c1)CCCC2CC(=O)NCC(C)(C)C(=O)O` (stereo not given): 0.926%; for `O=S(=O)(NCC1(c2cccs2)CCCC1)c1cccnc1`: -4.96%.

Consider `CCc1ccc2nc(C)cc(C(=O)NC3CCC(=O)N(C)C3)c2c1` (stereo not given), for which the Percent Effect is -7.18%. As to `COc1ccc(-c2cc(C3CCCCCN3S(C)(=O)=O)on2)cc1` (stereo not given), the Percent Effect worked out at 7.05%. The same measure for `Cc1nnc(CCNC(=O)Nc2ccc(S(C)(=O)=O)cc2)[nH]1`: 6.21%; for `CN(CCc1noc(C2CC2)n1)C(=O)CN1C(=O)COc2ccccc21`: -1.86%; for `CS(=O)(=O)c1ccc(-c2cc(C3CC3)c(C#N)c(N)n2)cc1`: 12.5%.

Take `CNC(=O)Cc1ccc(NC(=O)NCC(C)c2ncc(C)s2)cc1` (stereo not given): the Percent Effect is -3.25%. As for `CSCCC(=O)N1CCN(CC(O)C(C)(C)C)CC1` (stereo not given), the Percent Effect was -4.07%. As for `O=C1NCCN(C(=O)CN2CCOC2=O)C1c1cccc(F)c1` (stereo not given), the figure is -8.21%; as for `Cc1nc2cc(C3CCOCC3)nn2c(NCC2COCCO2)c1C` (stereo not given), 1.07%; as for `Cc1cccc(COc2ccc(C(C)NS(N)(=O)=O)cc2)c1` (stereo not given), 7.65%. As for `COC[C@@H]1CCCN1C(=O)CCc1c(C)nn(C)c1C`, the figure is -3.67%.

With `Cn1cc(NC(=O)Cc2ccccc2Br)cc1C(N)=O`, the Percent Effect amounted to 3.12%. As for `CN(C)Cc1cccc(-c2cccnc2C(=O)NCc2cn(C)cn2)c1`, the figure is 23.4%; as for `CCN1CC(COC(=O)c2cc(C)nn2CC)CC1=O` (stereo not given), 5.06%.

Take `Cc1ccc(C(=O)NC2CCN(S(C)(=O)=O)CC2)c(=O)[nH]1`: the Percent Effect was determined as 1.76%. For the compound `CCC(=O)NC1CCCN(c2cncc(OCc3ccccc3)n2)C1` (stereo not given), the Percent Effect turned out to be 5.23%.
